Experimental data as given in publication PMC5540273 (PLoS ONE, 2017).

How the values were obtained:
Conditions in all cases: concentration: 1 μM, replicates: in singlicate; n = 1
CSF1R = tested on: CSF1R
CSK = tested on: CSK
CSNK1A1L = tested on: CSNK1A1L
CSNK1A1 = tested on: CSNK1A1
CSNK1D = tested on: CSNK1D
CSNK1E = tested on: CSNK1E
CSNK1G1 = tested on: CSNK1G1
CSNK1G2 = tested on: CSNK1G2
CSNK1G3 = tested on: CSNK1G3
CSNK2A1 = tested on: CSNK2A1
CSNK2A2 = tested on: CSNK2A2
CTK = tested on: T1, CTK
T1 construct: gene MATK

DAPK1 = tested on: DAPK1
DAPK2 = tested on: DAPK2
DAPK3 = tested on: DAPK3
DCAMKL1 = tested on: T2, DCAMKL1
T2 construct: gene DCLK1

DCAMKL2 = tested on: T3, DCAMKL2
T3 construct: gene DCLK2

DCAMKL3 = tested on: T4, DCAMKL3
T4 construct: gene DCLK3

DDR1 = tested on: DDR1
DDR2 = tested on: DDR2
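Also: KINOMEscan kinase panel screen.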

Cc1cc(Nc2nc(-c3cccc(C)n3)nc3ccccc23)ccn1 [GW872411]
%Inh (CSF1R): 0% | %Inh (CSK): 0% | %Inh (CSNK1A1L): 0% | %Inh (CSNK1A1): 0% | %Inh (CSNK1D): 35% | %Inh (CSNK1E): 31% | %Inh (CSNK1G1): 3% | %Inh (CSNK1G2): 0% | %Inh (CSNK1G3): 0% | %Inh (CSNK2A1): 0% | %Inh (CSNK2A2): 5% | %Inh (CTK): 18% | %Inh (DAPK1): 0% | %Inh (DAPK2): 0% | %Inh (DAPK3): 1% | %Inh (DCAMKL1): 26% | %Inh (DCAMKL2): 0% | %Inh (DCAMKL3): 0% | %Inh (DDR1): 0% | %Inh (DDR2): 0%

CN1C(=O)C(Nc2ccccc2)=C(c2ccccc2)C1=O [SB-300079]
%Inh (CSF1R): 16% | %Inh (CSK): 0% | %Inh (CSNK1A1L): 0% | %Inh (CSNK1A1): 0% | %Inh (CSNK1D): 0% | %Inh (CSNK1E): 0% | %Inh (CSNK1G1): 0% | %Inh (CSNK1G2): 0% | %Inh (CSNK1G3): 0% | %Inh (CSNK2A1): 0% | %Inh (CSNK2A2): 0% | %Inh (CTK): 28% | %Inh (DAPK1): 0% | %Inh (DAPK2): 0% | %Inh (DAPK3): 0% | %Inh (DCAMKL1): 22% | %Inh (DCAMKL2): 0% | %Inh (DCAMKL3): 0% | %Inh (DDR1): 0% | %Inh (DDR2): 37%

Cc1ccccc1COc1cc(-n2cnc3cc(Cl)ccc32)sc1C(N)=O [GW813349]
%Inh (CSF1R): 0% | %Inh (CSK): 0% | %Inh (CSNK1A1L): 0% | %Inh (CSNK1A1): 24% | %Inh (CSNK1D): 1% | %Inh (CSNK1E): 2% | %Inh (CSNK1G1): 0% | %Inh (CSNK1G2): 7% | %Inh (CSNK1G3): 8% | %Inh (CSNK2A1): 5% | %Inh (CSNK2A2): 54% | %Inh (CTK): 0% | %Inh (DAPK1): 0% | %Inh (DAPK2): 0% | %Inh (DAPK3): 0% | %Inh (DCAMKL1): 0% | %Inh (DCAMKL2): 2% | %Inh (DCAMKL3): 10% | %Inh (DDR1): 0% | %Inh (DDR2): 1%

Nc1nc(-c2ccccc2F)c(-c2ccnc3ccccc23)s1 [GW560459]
%Inh (CSF1R): 0% | %Inh (CSK): 0% | %Inh (CSNK1A1L): 7% | %Inh (CSNK1A1): 72% | %Inh (CSNK1D): 66% | %Inh (CSNK1E): 51% | %Inh (CSNK1G1): 13% | %Inh (CSNK1G2): 1% | %Inh (CSNK1G3): 25% | %Inh (CSNK2A1): 0% | %Inh (CSNK2A2): 0% | %Inh (CTK): 0% | %Inh (DAPK1): 0% | %Inh (DAPK2): 0% | %Inh (DAPK3): 13% | %Inh (DCAMKL1): 12% | %Inh (DCAMKL2): 1% | %Inh (DCAMKL3): 1% | %Inh (DDR1): 7% | %Inh (DDR2): 34%

Cc1nc(N(C)[C@H]2CN(C(=O)CC#N)CC[C@H]2C)c2cc[nH]c2n1
%Inh (CSF1R): 13% | %Inh (CSK): 0% | %Inh (CSNK1A1L): 3% | %Inh (CSNK1A1): 0% | %Inh (CSNK1D): 0% | %Inh (CSNK1E): 0% | %Inh (CSNK1G1): 5% | %Inh (CSNK1G2): 0% | %Inh (CSNK1G3): 0% | %Inh (CSNK2A1): 0% | %Inh (CSNK2A2): 6% | %Inh (CTK): 19% | %Inh (DAPK1): 0% | %Inh (DAPK2): 13% | %Inh (DAPK3): 0% | %Inh (DCAMKL1): 6% | %Inh (DCAMKL2): 0% | %Inh (DCAMKL3): 63% | %Inh (DDR1): 28% | %Inh (DDR2): 2%

Nc1nc(N)c2nc(-c3ccccc3)[nH]c2n1 [SKF-12778]
%Inh (CSF1R): 2% | %Inh (CSK): 0% | %Inh (CSNK1A1L): 0% | %Inh (CSNK1A1): 52% | %Inh (CSNK1D): 26% | %Inh (CSNK1E): 25% | %Inh (CSNK1G1): 18% | %Inh (CSNK1G2): 32% | %Inh (CSNK1G3): 30% | %Inh (CSNK2A1): 14% | %Inh (CSNK2A2): 22% | %Inh (CTK): 24% | %Inh (DAPK1): 12% | %Inh (DAPK2): 0% | %Inh (DAPK3): 1% | %Inh (DCAMKL1): 15% | %Inh (DCAMKL2): 0% | %Inh (DCAMKL3): 60% | %Inh (DDR1): 0% | %Inh (DDR2): 9%

CCn1c(-c2ccoc2)nc2cnccc21 [SB-733887]
%Inh (CSF1R): 8% | %Inh (CSK): 0% | %Inh (CSNK1A1L): 0% | %Inh (CSNK1A1): 0% | %Inh (CSNK1D): 12% | %Inh (CSNK1E): 3% | %Inh (CSNK1G1): 0% | %Inh (CSNK1G2): 0% | %Inh (CSNK1G3): 4% | %Inh (CSNK2A1): 0% | %Inh (CSNK2A2): 13% | %Inh (CTK): 0% | %Inh (DAPK1): 0% | %Inh (DAPK2): 0% | %Inh (DAPK3): 14% | %Inh (DCAMKL1): 34% | %Inh (DCAMKL2): 0% | %Inh (DCAMKL3): 0% | %Inh (DDR1): 27% | %Inh (DDR2): 14%

O=C(Nc1n[nH]c2cc(-c3ccccc3F)ccc12)C1CC1 [SB-733371]
%Inh (CSF1R): 0% | %Inh (CSK): 0% | %Inh (CSNK1A1L): 15% | %Inh (CSNK1A1): 0% | %Inh (CSNK1D): 0% | %Inh (CSNK1E): 14% | %Inh (CSNK1G1): 0% | %Inh (CSNK1G2): 0% | %Inh (CSNK1G3): 10% | %Inh (CSNK2A1): 3% | %Inh (CSNK2A2): 0% | %Inh (CTK): 3% | %Inh (DAPK1): 0% | %Inh (DAPK2): 0% | %Inh (DAPK3): 0% | %Inh (DCAMKL1): 16% | %Inh (DCAMKL2): 0% | %Inh (DCAMKL3): 0% | %Inh (DDR1): 0% | %Inh (DDR2): 6%
